The results in this text go back to PubChem BioAssay.

Results filed as inconclusive are left out. Calls of active or inactive are those of the source.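 The calls were made as follows, unless noted: active = viability loss from added drug above about 55%, and viability with drug at most 40%, in both replicates (limit read from the data, passing the limit was not always enough); inconclusive = both conditions met in only one replicate; inactive = neither replicate meets both conditions.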

Assay [1] in a line: reducers of endogenous Her2 protein level, primary screen, SKBR3 breast tumor cells, AlphaScreen, ATP viability (AID 461;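 active = Her2 level under about 52% in both replicate screens, with viability over 70% of control, limit read from the data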;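 as to Her2 level: lower value means less Her2 protein in the cells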;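 as to viability: percent of carrier control wells set as 100% viability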). The conditions noted are these: 18-24 h, measured here: SKBR3 viability, ATP luminescence, at 10 µM.
Assay [2] deals with Receptor tyrosine-protein kinase erbB-2 (Homo sapiens) (UniProt P04626). The description is as above. The conditions noted are these: 18-24 h, at 10 µM, stronger effect = lower value.
Receptor tyrosine-protein kinase erbB-2 (Homo sapiens), sequence (P04626 whole entry, looked up): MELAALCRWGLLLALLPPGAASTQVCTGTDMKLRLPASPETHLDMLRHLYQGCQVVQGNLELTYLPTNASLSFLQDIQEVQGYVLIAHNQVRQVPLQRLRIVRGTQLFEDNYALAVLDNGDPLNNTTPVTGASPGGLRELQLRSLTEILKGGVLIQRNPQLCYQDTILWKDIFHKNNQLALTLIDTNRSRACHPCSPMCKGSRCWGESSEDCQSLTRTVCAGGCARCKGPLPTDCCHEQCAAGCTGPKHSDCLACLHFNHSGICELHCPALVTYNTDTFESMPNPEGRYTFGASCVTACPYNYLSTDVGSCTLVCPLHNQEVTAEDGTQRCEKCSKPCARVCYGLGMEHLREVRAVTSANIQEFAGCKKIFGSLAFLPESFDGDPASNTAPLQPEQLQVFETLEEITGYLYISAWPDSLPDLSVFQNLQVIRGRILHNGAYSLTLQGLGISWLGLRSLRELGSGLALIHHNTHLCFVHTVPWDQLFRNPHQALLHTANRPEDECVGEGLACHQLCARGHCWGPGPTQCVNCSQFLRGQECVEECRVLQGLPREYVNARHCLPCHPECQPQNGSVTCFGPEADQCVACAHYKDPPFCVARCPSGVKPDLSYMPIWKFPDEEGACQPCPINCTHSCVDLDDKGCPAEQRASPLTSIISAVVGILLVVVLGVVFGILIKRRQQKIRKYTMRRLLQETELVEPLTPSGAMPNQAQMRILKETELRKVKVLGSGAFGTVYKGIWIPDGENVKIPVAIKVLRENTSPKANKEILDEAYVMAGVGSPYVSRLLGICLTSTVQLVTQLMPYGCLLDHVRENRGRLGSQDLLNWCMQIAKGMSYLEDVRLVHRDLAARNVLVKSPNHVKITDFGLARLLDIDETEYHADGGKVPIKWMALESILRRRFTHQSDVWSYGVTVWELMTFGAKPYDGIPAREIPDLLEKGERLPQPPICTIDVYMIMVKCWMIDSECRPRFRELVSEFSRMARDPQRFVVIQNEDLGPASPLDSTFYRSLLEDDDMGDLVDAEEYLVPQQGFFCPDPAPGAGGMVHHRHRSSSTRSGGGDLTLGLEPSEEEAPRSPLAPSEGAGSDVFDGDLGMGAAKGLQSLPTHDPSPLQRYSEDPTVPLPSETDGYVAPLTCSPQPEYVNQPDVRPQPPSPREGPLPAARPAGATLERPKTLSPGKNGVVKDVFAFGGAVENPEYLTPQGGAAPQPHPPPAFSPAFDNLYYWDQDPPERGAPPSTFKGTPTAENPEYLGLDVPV
Assay [3] can be described thus: SK-BR-3 cell growth inhibitors, pilot screen, 24 h, human (AID 572;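 active = viability at or below 10% of carrier control in both of two separate runs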;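 also: compound exposure lasted between 18 and 24 h rather than exactly 24 h; 100% = carrier-treated control wells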). The conditions noted are these: SK-BR-3 viability, CellTiter-Glo luminescence, at 10 µM, stronger effect = lower value.
A short description of assay [4]: HUVEC growth inhibition – cell-based, human, primary screen (AID 575;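 active = viability at or below 30% in both replicate assays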;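 also: 100% = median of untreated cell wells with 0.1% DMSO on each plate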). The conditions noted are these: HUVEC proliferation, CellTiter-Glo luminescence, 72 h; at 10 µM; stronger effect = lower value.
The nature of assay [5]: growth inhibitors of H69AR lung tumor, primary screen, human, duplicate replicates (AID 580;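 active = viability at or under a set limit in both replicates, limit being median viability minus 3 SD, cut at about 48% in these data, passing the limit was not always enough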;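 also: 100% = mean luminescence of untreated wells and 0% = no signal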). The conditions noted are these: H69AR lung tumor cells viability, ATP luminescence, 72 h; at 10 µM; stronger effect = lower value.
Assay [6] is described as follows: reversal of MRP1-mediated doxorubicin resistance, pilot screen, H69AR cells, doxorubicin co-treatment (AID 601). The conditions noted are these: CellTiter-Glo, 72 h, at 10 µM; for differential viability (reversal): stronger effect = higher value.
A short description of assay [7]: 384-well plate pilot, post-Golgi transport modulator project, inhibition of yeast transport mutant growth (AID 636; in the data active = inhibition above about 31%). The conditions noted are these: absorbance 615 nm, about 18 h, stronger effect = higher value.
The nature of assay [8]: growth suppression of yeast trafficking mutant, preliminary HTS, modulators of trafficking downstream of Golgi apparatus project, 1536-format plate, OD 615 nm (AID 637; in the data active = inhibition above about 30%). The conditions noted are these: yeast transport mutant growth, absorbance 615 nm, 18 h; stronger effect = higher value.
A short description of assay [9]: OD615 S. cerevisiae growth inhibition, permissive medium, pilot counter-assay, permissive growth control for S. cerevisiae lifespan shortening project (AID 705;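 active = growth inhibition above 25% in both replicates, a cutoff set 3 SD above the mean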). The conditions noted are these: OD615, 24 h, at 10 µM, stronger effect = higher value.
Assay [10] in a line: Restrictive medium S. cerevisiae growth inhibition, OD615, pilot screen of yeast lifespan reduction project, restrictive growth control (AID 706;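 active = growth inhibition above a set limit, 3 SD over mean compound inhibition, in both replicates, cut at about 43% in these data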;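 also: modified DeaD lifespan yeast strain shifted to restrictive glucose medium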). The conditions noted are these: OD615, 48 h, at 10 µM, stronger effect = higher value.
Assay [11] is described as follows: viability gain of MRP-1-high H69AR cells under doxorubicin, pilot screen, MRP-1 activator project, CellTiter-Glo, duplicate (AID 807;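 active = viability increase at or above a cutoff of the median across tested compounds plus 3 SD, cut at about 8.5% in these data, passing the limit was not always enough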;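 also: compound pretreatment 18-22 h then 72 h combined with doxorubicin; 0% = doxorubicin alone and 100% = vehicle without doxorubicin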). The conditions noted are these: H69AR viability with doxorubicin, CellTiter-Glo luminescence; at 10 µM; stronger effect = higher value.
Assay [12] in a line: growth suppression of beta-catenin knockout HCT116, pilot screen, human colon tumor cells (AID 823;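 active = cell viability at or below a set limit in both duplicate runs, the limit being the all-compound median minus 4 SD, cut at about 23% in these data, passing the limit was not always enough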;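 also: 0% = wells killed by 20 µM Hyamine and 100% = untreated DMSO cell wells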). The conditions noted are these: CellTiter-Glo, 60 h, at 10 µM, stronger effect = lower value.
Assay [13] in a line: growth suppression of PTEN-deleted HCT116, pilot screen, cell-based, HCT116 clonal line, CellTiter-Glo (AID 824;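 active = viability at or below 27.92% in each of two runs, the all-compound median minus 4 SD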;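 also: 0% = 20 µM Hyamine control and 100% = vehicle cell control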). The conditions noted are these: 60 h, at 10 µM, stronger effect = lower value.
Assay [14] can be described thus: inhibitors of the yeast RAM network, pilot screen, dse1pr::URA3 reporter, 5-FOA selection (AID 869;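 active = inhibition over a set limit, the all-compound mean plus 3 SD, in both replicate runs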;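 also: 0% = DMSO wells with no growth and 100% = 10 µM 1-NA-PP1 with full growth; RAM network block rescues cells from 5-FOA so hits raise OD615 growth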). The conditions noted are these: S. cerevisiae dse1pr::URA3 5-FOA growth, OD615, 2 d; at 10 µM; stronger effect = higher value; strain carries analog-sensitive mutant Cbk1 kinase.
A short description of assay [15]: RAM signaling pathway blockade in yeast – S. cerevisiae, Pdr1DBD-CYC8 efflux-inhibited sensitized strain, primary screen (AID 1298;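 active = RAM network inhibition above 8.4% in each of two replicates, 3 SD over the compound average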;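 also: 0% = DMSO untreated cells without growth and 100% = 10 µM 1-NA-PP1 full growth; higher means more yeast growth rescued from 5-FOA killing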). The conditions noted are these: S. cerevisiae cbk1-as DSE1-URA3 strain, 5-FOA growth OD615, 2 d; at 50 µM; stronger effect = higher value.
[16] abbreviates: H69AR cells + 2 uM doxorubicin, measured here: viability with 2 uM doxorubicin, stronger effect = lower value.
Setting [17] is: H69AR cells, compound alone cytotoxicity.

Regarding `CCOc1cc(C2C3=C(CCCC3=O)N(C)C3=C2C(=O)CCC3)cc(Cl)c1O`, the viability in [1] is 106%; in [3], 106% (inactive); in assay [4], 105% (inactive); in assay [5] it was 104% (inactive); in assay [6] (setting [16]) it was 91.5%; in [6] (setting [17]) it was 104%. The results for the viability in assay [12] and in [13] were 96.1% (inactive) and 95.8% (inactive), respectively. Besides, the Her2 level in assay [2] is 74.5% (inactive). Moreover, in assay [6] (H69AR cells + 2 uM doxorubicin), the differential viability (reversal) was 12.8% (inactive). In addition, the inhibition in assay [7] was -6.35% (inactive); in assay [8], 0.49% (inactive); in assay [14], 1.12% (inactive). In addition, the values for the growth inhibition in [9] and in [10] were -11.5% (inactive) and -16.7% (inactive), respectively. The viability increase in [11] is 2.27% (inactive). In assay [15], the RAM network inhibition is 4.21% (inactive).

Consider `CCOC(=O)N1CCN(Cc2nc3c(c(=O)n(C)c(=O)n3C)n2Cc2ccc(F)cc2)CC1`, for which the viability in assay [1] is 86.5%; in [3] it was 86.5% (inactive); in [4], 92.9% (inactive); in [5] it was 72.6% (inactive); in assay [6] (setting [16]), 72.8%; in assay [6] (setting [17]), 72.6%. Besides, the viability in assay [12] was 93.3% (inactive); in [13], 81.7% (inactive). Further, the Her2 level in [2] was 101% (inactive). Further, the differential viability (reversal) in assay [6] (H69AR cells + 2 uM doxorubicin) was -0.205% (inactive). Also, the inhibition in [7] was -4.27% (inactive); in [8] it was 3.67% (inactive); in assay [14], 0.44% (inactive). Moreover, the growth inhibition in [9] is -5.48% (inactive); in assay [10], 5.73% (inactive). Also, in assay [11], the viability increase was -3.14% (inactive). For the same molecule, the RAM network inhibition in [15] is 0.36% (inactive).

Take `Cc1ccc(-c2cc(C(F)(F)F)n3nc(C(=O)N4CCCC4)cc3n2)cc1`: the viability was 101% in assay [1]; 101% (inactive) in assay [3]; 108% (inactive) in [4]; 111% (inactive) in [5]; 100% in assay [6] (setting [16]); 111% in assay [6] (setting [17]). The viability in assay [12] was 96.9% (inactive); in assay [13], 89% (inactive). The Her2 level in assay [2] is 84.5% (inactive). Further, the differential viability (reversal) in assay [6] (H69AR cells + 2 uM doxorubicin) was 11.3% (inactive). The inhibition in assay [7] was -0.68% (inactive); in assay [8] it was 3.65% (inactive); in assay [14], 1.95% (inactive). Further, the growth inhibition in assay [9] was -13.3% (inactive); in assay [10], 1.45% (inactive). Moreover, in [11], the viability increase is -2.2% (inactive). Further, the RAM network inhibition in [15] is 4.14% (inactive).

On to `O=C(NC1CCN(Cc2ccccc2)CC1)C1CCN(S(=O)(=O)c2cccc3cccnc23)CC1`, for which the viability in [1] is 96.5%; in [3], 96.5% (inactive); in assay [4], 86.9% (inactive); in assay [5] it was 102% (inactive); in assay [6] (setting [16]), 101%; in assay [6] (setting [17]), 102%. In addition, the viability in [12] is 88.3% (inactive); in assay [13], 96% (inactive). Besides, in assay [2], the Her2 level was 97.5% (inactive). Also, the differential viability (reversal) in [6] (H69AR cells + 2 uM doxorubicin) was 1.09% (inactive). Moreover, the values for the inhibition in assay [7], in [8] and in assay [14] were -0.13% (inactive), -2.62% (inactive) and -0.18% (inactive), respectively. Besides, the growth inhibition in assay [9] is 5.75% (inactive); in [10], 1.73% (inactive). For the same molecule, the viability increase in assay [11] is 1.84% (inactive). Moreover, the RAM network inhibition in assay [15] was 1.59% (inactive).

As for `COc1ccc(-c2nc(CSCC(=O)NCc3ccc4c(c3)OCO4)c(C)o2)cc1OC`, the viability in assay [1] was 98%; in assay [3], 98% (inactive); in assay [4], 92.9% (inactive); in assay [5], 84.9% (inactive); in assay [6] (setting [16]) it was 92%; in [6] (setting [17]), 84.9%. In addition, the viability was 84.7% (inactive) in assay [12] and 74.1% (inactive) in assay [13]. Moreover, the Her2 level in [2] is 108% (inactive). Besides, the differential viability (reversal) in assay [6] (H69AR cells + 2 uM doxorubicin) was -7.12% (inactive). Besides, the inhibition in assay [7] was -4% (inactive); in assay [8], 1.5% (inactive); in [14], 0.57% (inactive). Further, the growth inhibition is -13.4% (inactive) in assay [9] and -12.2% (inactive) in assay [10]. Also, the viability increase in assay [11] is -3.57% (inactive). In assay [15], the RAM network inhibition is 6.3% (inactive).
